Bioassay records as filed in PubChem BioAssay.
G9a inh = qHTS Assay for Inhibitors of Histone Lysine Methyltransferase G9a; G9a H3K9 monomethylation, AlphaScreen, 2 h; Histone-lysine N-methyltransferase EHMT2 (Homo sapiens), Q96KQ7; AID 504332, 2011; Potency, µM (series often up to 102 µM), for the others: at the highest dose activity, negative = inhibition, hits mostly inhibitors; hit rate 8.8% among 350,000; also: % is scaled to controls: 0 for no effect and ±100 for the full control effect; nearly all actives have a fitted effect of over 75% in size
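AlphaScreen read-out: biotin-H3K9 peptide (500 nM) methylation by 20 nM enzyme with 20 uM SAM, 2 h at room temperature after 15 min compound preincubation; anti-monomethyl H3K9 antibody plus donor/acceptor beads, 10 min dark.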
HP1b binding inh = HTS for Inhibitors of HP1-beta Chromodomain Interactions with Methylated Histone Tails; Potency, µM (top dose mostly 114 µM), without a hit: at the highest dose activity change, negative = inhibition, usual class: inhibitors; hit rate 0.56% among 390,000; AID 540317, 2011; AlphaScreen HP1-beta / biotin-H3K9me3 peptide binding; Chromobox protein homolog 1 (Homo sapiens), P83916; also: nearly all actives have a fitted effect of over 70% in size
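Compound inhibition of the preformed complex between 50 nM HP1-beta and 50 nM biotinylated H3K9me3 peptide was read by AlphaScreen. Buffer was PBS pH 7.4 with 0.01% Tween-20. Incubations ran 30 min at room temperature, with 10 ug/mL donor/acceptor beads.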
BAZ2B block = qHTS Assay for Inhibitors of BAZ2B; Bromodomain adjacent to zinc finger domain protein 2B (Homo sapiens), Q9UIF8; AlphaScreen BAZ2B-H3K14Ac peptide displacement; Potency, µM (doses to about 114 µM), inactives show at the top dose activity change, negative = inhibition, hits mostly inhibitors; hit rate 4.4% among 360,000; also: % is scaled to controls: 0 for no effect and ±100 for the full control effect; nearly all actives have a fitted effect of over 60% in size
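Complex of BAZ2B and biotin-H3K14Ac (50 nM apiece) forms over 30 min at RT, then faces library compounds up to 110 uM for another 30 min; AlphaScreen beads added, 20 min dark incubation, luminescence read.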
PLK1 PBD inh = qHTS for Inhibitors of PLK1-PDB (polo-like kinase 1 - polo-box domain): Primary Screen; Plk1 PBD binding of FITC phosphopeptide, fluorescence polarization; Potency, µM, for the others: max response, negative = inhibition, most hits filed as inhibitors; hit rate 2.8% among 360,000; also: series mostly up to about 57 µM; % is scaled to controls: 0 for no effect and ±100 for the full control effect; nearly all actives have a fitted effect of over 65% in size
JMJD2A Tudor = qHTS Assay for Inhibitors of JMJD2A-Tudor Domain; Lysine-specific demethylase 4A (Homo sapiens), O75164; AlphaScreen JMJD2A-Tudor / H3K4me3 peptide binding; Potency, µM (series often up to 114 µM), without a hit: at the top dose activity change, negative = inhibition, hits mostly inhibitors; hit rate 4.4% among 390,000; AID 504339, 2011; also: % is scaled to controls: 0 for no effect and ±100 for the full control effect; nearly all actives have a fitted effect of over 50% in size
ALOX12 inh = Primary qHTS assay for inhibitors of human arachidonate 12S-lipoxygenase (ALOX12): Round 2; Potency, µM (titrated, usually from 108 µM), without a hit: at the highest dose activity change, negative = inhibition, most hits filed as inhibitors; hit rate 1.1% among 580,000; Polyunsaturated fatty acid lipoxygenase ALOX12 (Homo sapiens), P18054; purified 12hLO, xylenol orange hydroperoxide absorbance; also: % is scaled to controls: 0 for no effect and ±100 for the full control effect
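Purified human 12hLO at 150 nM in 25 mM Hepes, 0.01% Triton X-100, pH 7.0, preincubated 15 min at room temperature with compound. Reaction started with 40 uM arachidonic acid, 30 min at room temperature. Hydroperoxide measured by Fe-xylenol orange, 573/405 nm absorbance ratio.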
Active calls of the source: *; u = inconclusive; x = no result given; [ ] = another dose, or the depositor's remark. Only some compounds are listed: those with a hit (about 9% of all), similar ones and a draw of the others. Calls follow the shape of the dose curve; as a rule, active = well fitted curve in the direction sought with a large enough effect; inconclusive = small, poorly fitted or top-dose-only effect, or another doubt; inactive = no such curve, though single readings can be large; an effect the other way counts as inactive or inconclusive. Potency is read from the fitted curve at half-maximal effect.

SMILES	G9a inh	HP1b binding inh	BAZ2B block	PLK1 PBD inh	JMJD2A Tudor	ALOX12 inh
CN1CCN(c2ccc(NC(=O)c3cccc(OCc4ccccc4)c3)cc2)CC1	15.8µM*	-3.6%	u	-6.3%	u	0.0%
O=C(Nc1ccccc1)OC[C@H](CN1CCCCC1)OC(=O)Nc1ccccc1	26.4%[21.5 µM]	x	x	x	x	x
CN(C(=O)CSc1ccc(S(=O)(=O)N2CCCCC2)cn1)c1ccccc1	-7.3%[12.7 µM]	53.6%	4.2%	-6.3%	-7.4%	-2.3%
Cc1ccc(-n2cccc2/C=C2\C(=N)N3N=C(C(C)C)SC3=NC2=O)cc1	u	1.3%	u	u	u	-22.3%
C[C@@H]1CN([C@@H](C)CO)C(=O)CCCn2nncc2CO[C@H]1CN(C)C(=O)Nc1ccc2c(c1)OCO2	x	x	x	7.3%	x	-2.2%
CC1N(C)c2cccc3cccc(c23)N1C	2µM*	u	50.1µM*	u	-32.3%[57.1 µM]	u
O=C(NC1(c2ccccc2)CCC1)c1cc(=O)[nH]c2ccccc12	x	x	x	x	x	11.2µM*
Cc1ccccc1C(C(=O)NCc1ccccc1)N(Cc1ccco1)C(=O)c1ccccn1 (centres undefined)	u	32.0%	-35.5%	-15.8%	-6.9%[57.1 µM]	-17.5%
Cc1ccc(CNn2cn[nH]c2=S)cc1	x	37.7%	x	2.3%	8.91µM*	u
CCC(=O)NC(=S)NNC(=O)c1ccccc1[N+](=O)[O-]	3.16µM*	38.4%	u	-8.4%	-9.3%	3.1%
NC(=O)C(CC(=O)O)NC(=O)[C@@H]1CCOc2c(I)cc([N+](=O)[O-])cc2C(=O)N[C@@H](CCC(=O)O)C(=O)N[C@@H](CO)C(=O)N1 (some centres undefined)	7.94µM*	31.7%	u	-0.2%	u	x
N#Cc1c(C(F)(F)F)cc(-c2ccco2)nc1SCc1ccncc1	u	60.2%	7.4%	-4.2%	4.2%	-14.5%
CC(=O)Nc1sc(N/N=C\c2ccco2)nc1-c1cccs1	5.62µM*	14.1µM*	u	u	u	u
CN(C(=O)CSc1nnc(NCc2ccccc2)s1)C1CCS(=O)(=O)C1 (centres undefined)	50.1µM*	30.8%	-3.6%	-4.2%	15.8%	0.9%
CCc1cc(=O)[nH]c(-n2[nH]c(-c3ccccc3)cc2=O)n1	-3.8%	30.0%	-0.5%	-8.1%	-9.7%	u
COc1ccccc1CN1C(=O)CNC1=S	-0.8%	14.6%[57 µM]	-4.1%	-5.4%	-12.5%	x
Cc1ccc(N2C(=O)[C@@H]3[C@H](C2=O)[C@H]2C=C(C(=O)c4ccccc4)C=CN2[C@@H]3C(=O)c2ccc(Cl)cc2)cc1	2.24µM*	36.5%	-8.0%	-26.1%	-25.5%	-26.9%
Nc1ccc(SCc2cccnc2)cc1	44.7µM*	-1.9%	21.3%	u	-17.7%	u
CCOc1ccc2oc(C(=O)OCC(=O)NC(=O)NC)c(C)c2c1	-6.5%	31.3%	0.0%	-10.8%	-9.2%	-0.7%
CCOc1ccc(/C=N/O)cc1	12.3%[12.7 µM]	24.1%	8.4%	-0.7%	-19.0%	28.5%
COC(=O)c1cnc(NNS(=O)(=O)c2ccc(Cl)cc2)nc1C(F)(F)F	35.5µM*	-13.9%	-4.8%	1.6%	-6.4%	u
COc1ccc(OC)c(NC(=O)CCN2CCN(Cc3ccccc3)CC2)c1	50.1µM*	13.9%	-9.2%	-3.1%	-31.3%	u
COc1ccc(S(=O)(=O)N[C@H](C)c2c(-c3ccc(F)cc3)noc2C(=O)O)cc1	x	x	x	x	x	-7.5%[176 µM]
Nc1c(N(Cc2ccco2)C(=O)c2ccc(Br)cc2)c(=O)[nH]c(=O)n1Cc1ccccc1	10.6%[12.7 µM]	21.4%	-21.2%	-11.3%	-17.1%	28.2µM*
O=C1NC(c2ccccc2)Nc2c1sc(=S)n2-c1ccccc1 (centres undefined)	22.4µM*	-5.0%	-18.8%	21.2µM*	-11.3%[11.4 µM]	44.7µM*
SMILES	G9a inh	HP1b binding inh	BAZ2B block	PLK1 PBD inh	JMJD2A Tudor	ALOX12 inh
Cn1ncc([N+](=O)[O-])c1C(=O)Nc1ccc(-c2nc3ccccc3[nH]2)cc1	u	12.2%	-6.6%	-0.1%	-18.4%	12.3%
COc1ccc(NC(C)=O)c(C)c1	-9.5%[59 µM]	22.2%	-14.7%	-5.2%	-2.7%	-8.0%
CCOC(=O)C1=C(C)OC(N)=C(C#N)C1c1ccsc1 (centres undefined)	10µM*	41.0%	-37.5%	-6.1%	-6.7%	-1.6%
N/C(COc1ccc(C(=O)O)cc1)=N\O	50.1µM*	45.7%	u	-2.5%	21.0%	-11.3%
CCCCNCCOCCOc1ccc(C)cc1Br	10µM*	-34.7%	u	4.2%	3.55µM*	-20.6%
Cc1ccc(Cl)cc1N1CCN(S(=O)(=O)c2ccc3[nH]c4c(c3c2)CCCCC4)CC1	u	-23.0%	1.0%[57.1 µM]	x	u	-12.6%
COc1cc2c(C)nc3onc(-c4ccccc4)c3c2cc1OC	-0.2%[12.7 µM]	49.2%	0.5%	3.4%	3.1%	u
CCOc1ccccc1N=NC1C(=O)N(C(N)=S)N=C1C (centres undefined)	50.1µM*	-3.3%	7.4%	-27.6%	-4.0%	-0.7%
CN1CCN(CCCCOc2ccc(F)cc2)CC1	-31.3%	42.9%	-1.6%	-2.8%	14.2%[57.1 µM]	8.7%
Cc1nnc(SCC(=O)N(CC(C)C)C2CCS(=O)(=O)C2)n1N (centres undefined)	-2.5%[59 µM]	33.3%	-0.1%	3.6%	-1.6%	3.5%
CC(C)c1ccc(/C=C2\SC(=S)N(CCC(=O)NCCCn3ccnc3)C2=O)cc1	x	2.2%	u	-19.3%	u	-21.5%
COc1ccc(C2c3c(oc4ccccc4c3=O)C(=O)N2Cc2ccncc2)cc1 (centres undefined)	-0.2%[59 µM]	x	0.0%	x	x	x
Cc1ccc(C)c(NC(=S)/C(=C(\[O-])c2ccc(OC(F)F)cc2)[n+]2ccccc2)c1	39.8µM*	15.1%	u	-26.4%	-7.7%	-10.5%
